Assay outcomes deposited in PubChem BioAssay by NMMLSC.
The list is not random: actives were taken first. Their share in the collection is about 3.5%.
BoNT-F LC inh = blocks Botulinum neurotoxin F light chain protease. Multiplex microsphere protease cleavage assay, flow cytometry. inhibition, % at 10 µM. actives 0.22% (n = 360,000). AID 588497; in the data active = inhibition above about 35%, passing the limit was not always enough; inconclusive = no clear call, values can overlap the other calls
Autofluor counter = flagged as autofluorescent in microsphere protease counterscreen. actives 3.1% (n = 360,000). fluorescence intensity (test concentration not listed). compound autofluorescence counterscreen, microsphere flow cytometry; active compounds read high. AID 624483; in the data active = fluorescence intensity above about 16000; inconclusive = no clear call, values can overlap the other calls
BoNT A protease = BoNT A light chain protease inhibition. multiplex microsphere protease substrate cleavage, flow cytometry. inhibition, % at 10 µM. actives 0.17% (n = 360,000). AID 588499
Anthrax LF inh2 = inhibitors of Bacillus anthracis lethal factor protease; P15917; multiplex microsphere protease cleavage assay, LF; inhibition, % at 10 µM; actives 0.12% (n = 360,000)
Target sequence (P15917 whole entry, looked up): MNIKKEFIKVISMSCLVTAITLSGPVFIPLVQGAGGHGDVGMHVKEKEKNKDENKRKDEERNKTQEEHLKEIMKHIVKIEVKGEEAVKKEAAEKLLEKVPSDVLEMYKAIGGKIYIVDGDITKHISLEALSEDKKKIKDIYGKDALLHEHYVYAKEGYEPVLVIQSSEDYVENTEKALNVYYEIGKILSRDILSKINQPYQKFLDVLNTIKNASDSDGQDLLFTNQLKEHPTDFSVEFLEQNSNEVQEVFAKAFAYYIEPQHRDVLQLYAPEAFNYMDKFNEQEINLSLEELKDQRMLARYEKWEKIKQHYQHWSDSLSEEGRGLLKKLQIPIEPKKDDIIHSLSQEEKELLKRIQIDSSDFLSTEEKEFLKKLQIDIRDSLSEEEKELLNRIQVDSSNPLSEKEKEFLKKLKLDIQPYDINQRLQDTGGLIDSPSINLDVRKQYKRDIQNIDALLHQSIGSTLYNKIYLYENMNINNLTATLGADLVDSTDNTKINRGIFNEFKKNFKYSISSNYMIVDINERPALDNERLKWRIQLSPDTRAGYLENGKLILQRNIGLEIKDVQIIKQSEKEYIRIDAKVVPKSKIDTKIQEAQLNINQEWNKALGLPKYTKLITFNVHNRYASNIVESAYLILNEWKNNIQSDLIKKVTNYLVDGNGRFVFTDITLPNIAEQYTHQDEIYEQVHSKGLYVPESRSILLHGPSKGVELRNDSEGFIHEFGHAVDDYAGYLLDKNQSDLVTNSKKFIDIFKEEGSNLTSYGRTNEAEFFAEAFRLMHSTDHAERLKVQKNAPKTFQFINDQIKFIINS
Hits are given with their value; . = inactive; ? = inconclusive. Cut-off read from the data, not from the text of the source, unless noted: active = inhibition above about 30%; inconclusive = no clear call, values can overlap the other calls; inactive = below that.

SMILES	BoNT-F LC inh	Autofluor counter	BoNT A protease	Anthrax LF inh2
CN1C/C(=C/c2ccncc2)C(=O)/C(=C/c2ccncc2)C1	.	.	.	.
COCCNC(=O)C1CCCN(Cc2cccc(C#N)c2)CC1 (stereo unspecified)	.	.	.	.
CCCCCc1c(-c2ccc(Br)cc2)ncn1CCc1ccccc1OC	.	.	.	.
COC(=O)c1nn(-c2ccccc2)c(=O)cc1Oc1ccc(Cl)cc1	.	.	.	.
COc1cc(NC(=O)C2(C)CCCN2C)cc(OC)c1OC (stereo unspecified)	.	.	.	.
CCOC(=O)c1ccc(N/C=C/C(=O)c2ccc(OC)c(OC)c2)cc1	.	19087	.	.
CCN(CC)c1ccc(/C=N/Nc2ccccc2)c(O)c1	.	22767	.	.
CCOC(=O)[C@]12CCC=C1N(Cc1cccc3ccccc13)C(=O)[C@H](CC(=O)NCc1ccc(OC)c(OC)c1)C2	.	.	.	.
CC(=O)N1CCN(C(=O)OC2CC3CC2[C@H]2CCCCN2C3=O)CC1 (stereo partly specified)	.	.	.	.
COc1cccc(/C=C/C(=O)c2cccc([N+](=O)[O-])c2)c1OC	.	.	.	.
CN(CC(=O)Nc1ccc(N2CCOCC2)cc1)C(=O)c1cccc(Cl)c1Cl	.	.	.	.
CC(C)NC(=O)NC(=O)COC(=O)CCOc1ccccc1	.	24104	.	.
Cc1cc(NC(=O)c2cc(S(=O)(=O)N3CCCCC3)ccc2C)no1	.	.	.	.
COc1ccc(C(=O)N2CCc3ccccc3C2)cc1S(=O)(=O)N1CCCC1	.	.	.	.
CCOc1ccccc1-n1c(SCC(N)=O)nnc1-c1ccc(O)cc1	.	19710	.	.
CC1(C(=O)NS(=O)(=O)c2cccc(C#N)c2)CCN1C(=O)c1cccc2ccccc12 (stereo unspecified)	.	.	.	.
CCOC(=O)[C@]12CCCC=C1N(Cc1ccc3c(c1)OCO3)C(=O)[C@H](CC(=O)NCCCN1CCCC1=O)C2	.	.	.	.
COCCCNC(=S)NNC(=S)Nc1ccccc1	.	.	.	.
O=C(CCc1ccccc1)c1ccc2c(c1)OCCCO2	.	19780	?	.
COc1ccc(CN(Cc2ccccn2)C(=O)CN2C(=O)C(C)Oc3ccccc32)cc1 (stereo unspecified)	.	22997	.	.
COc1cccc(C(=O)N2CCN(Cc3cccc(F)c3)CC2)c1	.	23288	.	.
O=C(CSCc1ccc(Br)cc1)Nc1ccccc1C(=O)N1CCOCC1	.	.	.	.
COc1ccccc1N1CCN(C(=O)C(Cc2ccccc2)NC(=O)C2CCCCC2)CC1 (stereo unspecified)	.	25307	.	.
CCc1nnc(NC(=O)c2ccc(Br)o2)s1	.	.	.	.
COc1ccc(-c2oc3ncnc(NCCCN4CCOCC4)c3c2-c2ccc(OC)cc2)cc1	.	.	.	.
SMILES	BoNT-F LC inh	Autofluor counter	BoNT A protease	Anthrax LF inh2
CCC1=C(NCc2ccccc2)COC1=O	.	.	.	.
CC1=C(C(=O)N2CCCCCC2)CC(CC(=O)NCCc2ccccn2)C(=O)N1Cc1ccc(F)cc1 (stereo unspecified)	.	.	.	.
CCOC(=O)c1cnc(SCC(=O)c2ccccc2)nc1N	.	24281	.	.
CCC1CCCCN1c1nc(-c2cccc(OC)c2O)nc2ccccc12 (stereo unspecified)	.	16896	.	.
C/C(=N\O)C(=O)OC1CC(C)CCC1C(C)C (stereo unspecified)	.	24312	.	.
CC(C)C(=O)Nc1cccc(NC(=S)NC(=O)c2ccc([N+](=O)[O-])cc2)c1	.	22965	?	.
CN(C)S(=O)(=O)N1CCN(c2cccc(Cl)c2)CC1	.	21047	?	.
CCN(CC)S(=O)(=O)c1ccc(Cl)c(C(=O)Nc2nnc(C)s2)c1	.	23810	?	.
CCN(CC)S(=O)(=O)c1cccc(-c2nnc(SCC(=O)NC3CCCCCCC3)n2N)c1	.	21228	.	.
COc1ncnc2c1ncn2CCCNCc1ccccc1	.	.	.	.
CCCn1nc(NC(=O)c2cccs2)c2cc3cc(C)ccc3nc21	?	.	.	.
COc1ccc(OC)c(NC(=O)c2sc3nc(Cc4ccccc4)cc(C(F)(F)F)c3c2N)c1	.	20176	.	.
O=C(Nc1ccc(S(=O)(=O)N2CCc3ccccc3C2)cc1)C1CCCO1 (stereo unspecified)	.	.	.	.
CCOc1ccc(C(=O)NCC2(c3ccccc3)CCOCC2)cc1	.	.	.	.
O=C(Nc1ccc(S(=O)(=O)N2CCOCC2)cc1)c1ccco1	.	.	.	.
Cc1occc1C(=O)O/N=C(\N)c1ccc(Cl)cc1	40.0	.	.	.
COCCNC(=O)c1cc2cc(Br)cc(OC)c2oc1=O	.	21622	?	.
Cc1ccccc1NC(=O)CSCCO	.	22229	.	.
CCOC(=O)c1sc(NS(=O)(=O)c2ccccc2)nc1C	.	.	.	.
Cc1nnc(SCc2ccccc2F)n1NCc1cccs1	.	22098	.	.
Cc1ccc(S(=O)(=O)NC(=O)CSc2nc3ccccc3s2)cc1	.	16909	.	.
CC(=O)N(Nc1ccccc1)c1ccccc1	35.3	.	.	.
O=C(N1CCOCC1)n1nnc2ccccc21	.	22842	.	.
COc1cccc(CNC(=O)[C@@H]2CCCN2C(=O)[C@@H]2CCCN2C(=O)OC(C)(C)C)c1	.	.	.	.
Cc1nc(N[C@@H](Cc2ccccc2)C(=O)O)c2oc3ccccc3c2n1	.	.	.	.
SMILES	BoNT-F LC inh	Autofluor counter	BoNT A protease	Anthrax LF inh2
O=C(Nc1ccc2c(c1)OCO2)N1CCN(c2ccccc2Cl)CC1	.	.	.	.
CCC(=O)N1CCCC(C)(C(=O)Nc2ccc(OC(F)F)cc2)C1 (stereo unspecified)	.	.	.	.
Cc1cc(=O)[nH]c(SCCCOc2ccc3c(c2)CCC3)n1	.	23738	.	.
Cc1c(O[C@@H]2O[C@H](CO)[C@@H](O)[C@H](O)[C@H]2O)ccc2c1oc(=O)c1ccccc12	35	.	.	.
O=S(=O)(CC(CN1CCCC1)N1CCCC1)c1ccc2ccccc2c1 (stereo unspecified)	.	26003	.	.
COC(=O)Cc1cc(=O)n2[nH]c(C)cc2n1	.	.	.	.
CC(=O)NNS(=O)(=O)c1scc(S(=O)(=O)c2ccc(Cl)cc2)c1C	.	.	.	.
Cc1cc(C(=O)NCc2ccco2)no1	.	22251	.	.
COC(=O)CSc1nc2nc(C)c(Br)cc2[nH]1	.	.	.	.
C/C(CCC1CC(C)OC1=O)=N\NC(N)=S (stereo unspecified)	.	.	.	.
Cc1nnc(-c2cnn(-c3ccccc3)c2N)n1Cc1ccccc1	.	20987	.	.
CC1(C)CC(=O)C=C(Nc2cc(-c3ccccc3)[nH]n2)C1	.	21249	.	.
O=C1c2cccnc2C(O)N1C1CCCCC1 (stereo unspecified)	.	23226	.	.
Cc1cc(=O)n2[nH]c(-c3ccco3)nc2n1	.	.	.	.
Cc1ccc(OCc2nnc(SCc3nc4ccccc4[nH]3)n2Cc2ccco2)cc1	.	.	.	.
O=c1c2c3c(sc2nc2n1CCCC2)CCCC3	.	.	.	.
